The list is not random: actives were taken first. Their share in the collection is about 3%.
Sm TGR block – blocks Schistosoma mansoni thioredoxin glutathione reductase | hit rate 3% among 360,000 | AID 485364 | purified TGR, DTNB reduction, TNB absorbance 405 nm | Potency, µM (titrated, usually from 114 µM), actives largely listed as inhibitors | Q962Y6; further: nearly all actives have a fitted effect of over 60% in size
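First, TGR (20 nM dispensed) and NADPH were mixed with compound. Second, a 15 min room-temperature incubation followed. Third, further NADPH and then DTNB were added to start the reaction. Finally, TNB absorbance was monitored kinetically.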
LmPK inhibitor – LmPK (Leishmania mexicana) enzyme inhibition; Q27686; Potency, µM (series often up to 57.5 µM), usual class: inhibitors; AID 1721; hit rate 0.37% among 290,000; purified LmPK, Kinase-Glo ATP luminescence, 1 h
Target sequence (Q27686 whole entry, looked up): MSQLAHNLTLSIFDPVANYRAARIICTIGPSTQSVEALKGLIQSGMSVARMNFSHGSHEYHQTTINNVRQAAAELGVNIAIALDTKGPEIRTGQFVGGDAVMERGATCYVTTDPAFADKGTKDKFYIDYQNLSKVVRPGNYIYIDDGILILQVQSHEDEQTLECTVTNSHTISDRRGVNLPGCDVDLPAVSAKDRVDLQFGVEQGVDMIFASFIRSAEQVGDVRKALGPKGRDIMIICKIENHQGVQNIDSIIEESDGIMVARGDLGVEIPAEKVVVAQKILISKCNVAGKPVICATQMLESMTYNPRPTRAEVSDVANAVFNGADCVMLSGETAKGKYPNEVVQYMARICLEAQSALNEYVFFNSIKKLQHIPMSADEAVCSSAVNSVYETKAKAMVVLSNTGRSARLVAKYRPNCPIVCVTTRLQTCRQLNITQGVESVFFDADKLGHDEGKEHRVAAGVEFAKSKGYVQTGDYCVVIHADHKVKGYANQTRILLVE
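ATP generated from ADP (0.1 mM) and PEP (0.5 mM) by 0.1 nM LmPK over 1 h at room temperature (pH 7.2 imidazole buffer) was detected by coupled luciferase luminescence. Values were normalized to uninhibited and no-enzyme wells.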
RE007 growth inh – less growth of the S. pombe RE007 Vpr strain | Potency, µM (series often up to 92.2 µM), usual class: inhibitors | S. pombe RE007 Vpr strain, BacTiter-Glo ATP luminescence, 24 h | AID 651644 | hit rate 0.21% among 360,000; active means well fitted falling curve with a large enough effect; inconclusive means small, poorly fitted or top-dose-only effect; inactive means no such curve, though single readings can be large or run the other way; further: nearly all actives have a fitted effect of over 50% in size
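Fission yeast RE007 carrying one integrated HIV-1 vpr copy, seeded at OD 0.01 in PMG+AL medium with 23 nL pinned compound. Grown 24 h at 30 degrees; viability read by BacTiter-Glo luminescence after 5 min.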
TbPYK inhibitor – blocks Trypanosoma brucei pyruvate kinase. Potency, µM (doses to about 76.8 µM), actives largely listed as inhibitors. hit rate 0.12% among 410,000. TbPYK enzyme, Kinase-Glo Plus ATP luminescence, 45 min; further: nearly all actives have a fitted effect of over 50% in size
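Luminescent Kinase-Glo Plus end-point after 45 min room-temperature reaction of T. brucei pyruvate kinase started with 130 uM ADP (final). Buffer TEA 50 mM pH 7.2 with KCl, MgCl2, BSA, Tween-20; titration-based qHTS with fitted concentration-effect curves.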
Hits are given with their value; - = inactive; ? = inconclusive; . = no result given; [ ] = remark or other dose. Unless noted, the call rests on the fitted dose curve; in most records, active means well fitted curve in the direction sought with a large enough effect; inconclusive means small, poorly fitted or top-dose-only effect, or another doubt; inactive means no such curve, though single readings can be large; an effect the other way counts as inactive or inconclusive.

SMILES	Sm TGR block	LmPK inhibitor	RE007 growth inh	TbPYK inhibitor
Cc1nn(-c2ccccn2)c2c1C(=O)C(Br)CC2 (configuration not stated)	2.5µM	-[11.5 µM]	-	?
COc1cccc(-n2nnnc2SCC(=O)NCc2ccco2)c1	50µM	-	-	-
CCOC(=O)N1CCC(NC(=O)CS(=O)(=O)Cc2nc(-c3ccccc3Cl)oc2C)CC1	-	-	-	-
COc1ccc(N(C(=O)CCl)C(C(=O)NCCc2ccccc2)c2cccs2)cc1 (configuration not stated)	10µM	-	-	-
COc1ccc(CCNC(=O)Cn2nc(C)c3c(C)n(-c4ccc(C)cc4)nc3c2=O)c(OC)c1	-	.	.	-
Cn1c(SC2=CS(=O)(=O)c3ccccc32)nc2ccccc21	40µM	-	-	-
Cc1cccc(C)c1Nc1n[nH]c(=S)s1	.	.	-	12.6µM
CC1(C(=O)Nc2ccc3c(c2)OCO3)CCN1C(=O)CCc1ccc(Cl)cc1Cl (configuration not stated)	.	.	-	-
CCOC(=O)C1=CC(=C2C(=O)N(CC)C(=S)N(CC)C2=O)c2ccccc2O1	25µM	-	-	-
CCOc1ccc(-n2c(N)c(C(=O)NCc3ccco3)c3nc4ccccc4nc32)cc1	50.1µM	-	-	-
Cc1cccc(C2=NCC(=O)N(CC(=O)NCc3ccco3)c3sc4c(c32)CCCC4)c1	17.8µM	-	-	-
Cc1ccc(NC(=O)CCN2C(=O)c3ccccc3Sc3ncccc32)cc1	12.6µM	-	-	-
O=C(O)c1ccc(-n2c(-c3ccccc3)n[nH]c2=S)cc1	-	-	-	?
O=C(Nc1ccc(F)cc1)c1cccc(N2CCCS2(=O)=O)c1	-	.	.	-
FC(F)(F)c1ccc2c(c1)C1C=CCC1C(c1ccncc1)N2 (configuration not stated)	-	-	-	-
COc1ccccc1CN1CCC2(CC1)CCN(S(=O)(=O)c1ccccc1)CC2	.	.	.	-
O=C1/C(=C\c2cccnc2)CCc2ccccc21	-	15.8µM	?	-
O=C(O)CSc1nnc(CSc2nc3ccccc3s2)n1-c1ccccc1	-	-	-	-
CC1CN(C(=O)Nc2ccc(C(=O)NCc3cccc(F)c3)cc2)c2ccccc2S1 (configuration not stated)	-	.	.	-
C[C@@H]1CN([C@H](C)CO)C(=O)c2cc(C#C[C@@H](C)O)cnc2O[C@H]1CN(C)C(=O)c1ccc(F)cc1	.	.	-	-
CCCCc1nc2c(c3c1C[C@H](C)OC3)CN(C(=O)NCCc1c[nH]c3ccccc13)CC2	.	-[11.5 µM]	.	.
CCOC(=O)N1CCN(Cc2ccccc2Cl)CC1	-	-	-	-
O=NCc1ccc([N+](=O)[O-])o1	.	.	.	-
CCOCCCNC(=O)C(c1ccc(OC)cc1)N(Cc1cccs1)C(=O)c1ccc(NC(C)=O)cc1 (configuration not stated)	-	.	.	-
O=C(Nc1ccccc1)C1Cc2ccccc2CN1C(=O)c1ccco1 (configuration not stated)	40µM	-	-	-
SMILES	Sm TGR block	LmPK inhibitor	RE007 growth inh	TbPYK inhibitor
O=C(/C=C\c1ccco1)c1ccc(NC(=O)c2ccco2)cc1	3.98µM	-	-	-
Cc1ccc2c(CN3CC(C)CC(C)C3)cc(=O)oc2c1 (configuration not stated)	89.1µM	-	-	-
COc1cc(CN2C[C@@H](CO)O[C@@H](n3cnc4c(NCCN(C)C)ncnc43)C2)cc(OC)c1OC	.	.	-	-
CN(CCc1ccccn1)C1CC(=O)N(c2ccc(Cl)cc2)C1=O (configuration not stated)	10µM	-	3.16µM	-
COc1cc(C(c2nnnn2C(C)(C)C)N2CCN(c3nc4ccccc4s3)CC2)ccc1O (configuration not stated)	0.355µM	-	-	?
C[C@@H]1CN([C@@H](C)CO)C(=O)c2cc(-c3ccccc3F)cnc2O[C@H]1CN(C)Cc1cccc(F)c1	.	.	-	-
Cc1ccc(-n2nnnc2Sc2ccc(S(=O)(=O)NCCN(C)C)cc2[N+](=O)[O-])cc1	25.1µM	-	.	-
COCCOCCO	.	.	.	-
CCOC(=O)c1c[nH]c2cc(OCC(C)C)c(OCC(C)C)cc2c1=O	.	.	.	-
CCc1nnc(NC(=O)CSc2nnc(-c3ccco3)n2C)s1	-	-	-	-
COc1ccc(C2=CC(=O)C[C@H](c3ccc(OC)cc3)C2)cc1	-	.	-	-
Nc1ccccc1SC(CC(=O)c1ccccc1)c1ccccc1 (configuration not stated)	.	.	-	-
COc1ccccc1NC(=S)NCCc1ccc(S(N)(=O)=O)cc1	-	-	-	-
CCOc1cccc(C(=O)Nc2nnc(-c3ccco3)s2)c1	?	-	-	-
CCCSc1oc(-c2cccs2)nc1S(=O)(=O)c1ccc(C)cc1	-	.	.	-
COC(=O)c1ccc2c(c1)C(C)(C)C(/C=C/c1ccccc1O)=[N+]2C	50.1µM	14.1µM	?	?
O=C(NCc1ccco1)C1Cc2ccccc2CN1C(=O)c1ccco1 (configuration not stated)	?	-	-	-
COc1cccc(-c2n[nH]c(=S)n2Cc2ccco2)c1	35µM	?	-	?
COC(=O)C1=C(C(=O)OC)[C@@H]2N(Cc3ccccc3)c3ccccc3[C@@]23C[C@@H](C(=O)OC)N(S(=O)(=O)c2ccc([N+](=O)[O-])cc2)C3=N1	.	-[11.5 µM]	.	.
COc1ccc(N2C(=O)CC(NC3CC3)C2=O)cc1 (configuration not stated)	-	-	-	-
COc1ccc(C(=O)c2no[n+]([O-])c2C(=O)c2ccc(OC)cc2)cc1	0.355µM	-	?	-
Cc1c(Cl)cccc1-n1c(CCC(=O)O)ccc1-c1cccs1	40µM	.	.	-
CC1(c2nnc(-c3ccc(Cl)cc3)o2)CC(c2ccc([N+](=O)[O-])cc2)=NO1 (configuration not stated)	-	-	-	-
NS(=O)(=O)c1ccc(CNC(=O)c2ccc3c(c2)OCO3)cc1	.	.	-	-
COc1ccccc1OCC(=O)Nc1nnc(-c2ccco2)s1	31.6µM	-	?	-
SMILES	Sm TGR block	LmPK inhibitor	RE007 growth inh	TbPYK inhibitor
Cc1ccc(-n2c(CNc3cccc(Cl)c3)n[nH]c2=S)cc1	-	-	-	?
CC1CCN(S(=O)(=O)c2cc(C(=O)NCc3ccc(F)cc3)n(C)c2)CC1	-	.	.	-
O=C1CCCN1CCCNC(=S)Nc1ccccc1	?	-	-	-
Cc1ccccc1OCCOc1ccccc1C=C(C#N)C#N	3.98µM	-	.	.
O=C(Nc1ccccc1)N(Cc1c[nH]c2ccccc12)C1CCCCCC1	-	.	.	-
CSc1nc(N)c(N=Nc2ccc([As](=O)(O)O)cc2)c(=O)[nH]1	0.316µM	-	-	-
Cc1ccc(-c2ccccc2)n1-c1ccc(C(=O)O)cc1	50.1µM	-	-	-
COc1cc(O)oc1C=Nc1ccc(Cl)cc1	-	-	-	-
C=C1C(=O)O[C@@H]2C[C@@H](C)[C@H]3C=CC(=O)[C@]3(O)C[C@@H]12	35µM	-	-	-
O=C(CSc1nc(-c2cccc(Cl)c2)nc2cc(=O)[nH]n12)Nc1ccccc1	-	.	.	-
S=c1[nH]nc(CSc2nc3ccccc3s2)n1C1CCCCC1	-	11.2µM	-	?
Cc1ccc(C(=O)/C=C/C(=O)O)cc1	2.51µM	-	-	?
CC(C)N(Cc1cc2ccccc2[nH]c1=O)C(=O)c1ccco1	28.2µM	-	-	-
CCCCn1nnnc1SCC(=O)NCc1ccco1	40µM	-	.	-

Screening results deposited in PubChem BioAssay by National Center for Advancing Translational Sciences (NCATS).
